The structures appear in SMILES notation. Results filed as inconclusive are left out. The source made the active and inactive calls. The call rests on the fitted dose curve; in most records, active means well fitted curve in the direction sought with a large enough effect; inconclusive means small, poorly fitted or top-dose-only effect, or another doubt; inactive means no such curve, though single readings can be large; an effect the other way counts as inactive or inconclusive.

A short description of assay [1]: Quantitative High-Throughput drug screen in 47 multiple myeloma cell lines against the NCATS MIPE library collection: KHM11_PLB cell viability assay (AID 1918962). Further: nearly all actives have a fitted effect of over 35% in size. Further: potency means the concentration at half of the fitted maximal effect. In a few lines: (§1)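 CellTiter-Glo luminescence (ATP) after 48 h compound exposure, 37C/5% CO2; 500 cells/well; MIPE 4.0 approved/investigational drugs pinned in; DMSO = 100%, media only = 0% viability.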

Assay [2] in a line: Quantitative High-Throughput drug screen in 47 multiple myeloma cell lines against the NCATS MIPE library collection: JIM3_ECACC cell viability assay (AID 1918963; further: nearly all actives have a fitted effect of over 35% in size; further: potency means the concentration at half of the fitted maximal effect). In short, it runs like this:
as §1

The nature of assay [3]: Quantitative High-Throughput drug screen in 47 multiple myeloma cell lines against the NCATS MIPE library collection: H1112_PLB cell viability assay (AID 1918967; further: nearly all actives have a fitted effect of over 30% in size; further: potency means the concentration at half of the fitted maximal effect). In short, it runs like this: (§2)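 CellTiter-Glo ATP luminescence gave viability after 48 h compound treatment at 37C of 500 multiple myeloma cells per well. Normalisation used DMSO-only wells as 100% and media-only wells as 0% viability; primary qHTS of approved and investigational drugs.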

Assay [4] in a line: Quantitative High-Throughput drug screen in 47 multiple myeloma cell lines against the NCATS MIPE library collection: KMS12PE_JCRB cell viability assay (AID 1918972). Further: nearly all actives have a fitted effect of over 30% in size. Further: potency means the concentration at half of the fitted maximal effect. In a few lines: (§3)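 Myeloma cells (500 per well) were exposed to MIPE 4.0 compounds by pin transfer and incubated 48 hours at 37C, 5% CO2. Viability was read as ATP by CellTiter-Glo luminescence, normalised to DMSO (100%) and media-only (0%) wells.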

Assay [5] in a line: Quantitative High-Throughput drug screen in 47 multiple myeloma cell lines against the NCATS MIPE library collection: NCIH929_DSMZ cell viability assay (AID 1918978). Further: nearly all actives have a fitted effect of over 35% in size. Further: potency means the concentration at half of the fitted maximal effect. In a few lines:
(§4)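 Myeloma cells (500/well) treated with MIPE 4.0 compounds for 48 h at 37 °C, 5% CO2. Viability read as ATP via CellTiter-Glo luminescence after 5 min at RT; DMSO-only wells = 100%, media-only = 0% viability.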

The nature of assay [6]: Quantitative High-Throughput drug screen in 47 multiple myeloma cell lines against the NCATS MIPE library collection: OCIMY1_PLB cell viability assay (AID 1918979). Further: nearly all actives have a fitted effect of over 35% in size. In short, it runs like this:
as §4

A short description of assay [7]: Quantitative High-Throughput drug screen in 47 multiple myeloma cell lines against the NCATS MIPE library collection: MM1S_ATCC cell viability assay (AID 1918980). Further: nearly all actives have a fitted effect of over 45% in size. Further: potency means the concentration at half of the fitted maximal effect. In a few lines: as §4
Assay [8] in a line: Quantitative High-Throughput drug screen in 47 multiple myeloma cell lines against the NCATS MIPE library collection: LP1_DSMZ cell viability assay (AID 1918982). Further: nearly all actives have a fitted effect of over 35% in size. Further: potency means the concentration at half of the fitted maximal effect. In a few lines: as §4
A short description of assay [9]: Quantitative High-Throughput drug screen in 47 multiple myeloma cell lines against the NCATS MIPE library collection: KMS12BM_JCRB cell viability assay (AID 1918971). Further: nearly all actives have a fitted effect of over 35% in size. Further: potency means the concentration at half of the fitted maximal effect. In a few lines:
(§5)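 Inhibition of cell viability is measured here. Each line was plated at 500 cells per well, treated with MIPE 4.0 drugs, kept 48 hours at 37C, then assayed for ATP content by CellTiter-Glo luminescence.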

The nature of assay [10]: Quantitative High-Throughput drug screen in 47 multiple myeloma cell lines against the NCATS MIPE library collection: KMS21BM_JCRB cell viability assay (AID 1918974). Further: potency means the concentration at half of the fitted maximal effect. The following applies: ATP luminescence, 48 h; viability: at 45.8 µM (top of the series). In a few lines:
as §2

The nature of assay [11]: Quantitative High-Throughput drug screen in 47 multiple myeloma cell lines against the NCATS MIPE library collection: MOLP8_DSMZ cell viability assay (AID 1918977). Further: nearly all actives have a fitted effect of over 45% in size. Further: potency means the concentration at half of the fitted maximal effect. In a few lines:
as §4

Assay [12] in a line: Quantitative High-Throughput drug screen in 47 multiple myeloma cell lines against the NCATS MIPE library collection: MM1R_ATCC cell viability assay (AID 1918981). Further: nearly all actives have a fitted effect of over 35% in size. Further: potency means the concentration at half of the fitted maximal effect. In short, it runs like this: as §4
The nature of assay [13]: Quantitative High-Throughput drug screen in 47 multiple myeloma cell lines against the NCATS MIPE library collection: JIM1_ECACC cell viability assay (AID 1918964). In short, it runs like this:
as §2

Assay [14] can be described thus: Quantitative High-Throughput drug screen in 47 multiple myeloma cell lines against the NCATS MIPE library collection: INA6_PLB cell viability assay (AID 1918965; further: nearly all actives have a fitted effect of over 55% in size; further: potency means the concentration at half of the fitted maximal effect). In a few lines: as §3
Assay [15] is described as follows: Quantitative High-Throughput drug screen in 47 multiple myeloma cell lines against the NCATS MIPE library collection: KMS27_JCRB cell viability assay (AID 1918970). Further: nearly all actives have a fitted effect of over 30% in size. In a few lines:
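Luminescent ATP read-out (CellTiter-Glo, 5 min at room temperature) after 48 h compound exposure of 500 KMS27_JCRB cells per well; DMSO wells define full viability and media-only wells zero.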

Assay [16] is described as follows: Quantitative High-Throughput drug screen in 47 multiple myeloma cell lines against the NCATS MIPE library collection: KMS20_JCRB cell viability assay (AID 1918973). Further: nearly all actives have a fitted effect of over 45% in size. In short, it runs like this:
as §2

Assay [17] can be described thus: Quantitative High-Throughput drug screen in 47 multiple myeloma cell lines against the NCATS MIPE library collection: Karpas25_ECACC cell viability assay (AID 1918968; further: nearly all actives have a fitted effect of over 35% in size; further: potency means the concentration at half of the fitted maximal effect). In a few lines: as §2
A short description of assay [18]: Quantitative High-Throughput drug screen in 47 multiple myeloma cell lines against the NCATS MIPE library collection: MMM1_PLB cell viability assay (AID 1918976). Further: nearly all actives have a fitted effect of over 35% in size. Further: potency means the concentration at half of the fitted maximal effect. In a few lines:
as §4

Assay [19] in a line: Quantitative High-Throughput drug screen in 47 multiple myeloma cell lines against the NCATS MIPE library collection: KMS26_JCRB cell viability assay (AID 1918975). Further: nearly all actives have a fitted effect of over 45% in size. In short, it runs like this:
as §5

A short description of assay [20]: Quantitative High-Throughput drug screen in 47 multiple myeloma cell lines against the NCATS MIPE library collection: JJN3_DSMZ cell viability assay (AID 1918966; further: nearly all actives have a fitted effect of over 50% in size). In short, it runs like this:
as §2

On to `CC(=O)[C@H]1CC[C@H]2[C@@H]3CC=C4C[C@@H](O)CC[C@]4(C)[C@H]3CC[C@]12C`, for which the Potency entry in assay [1], in [2], in assay [3], in assay [4], in assay [5] and in assay [6] was “inactive” in each case. The Potency entry in [7] and in assay [8] was “inactive” throughout.

Turning to `CCC(=O)O[C@]1(C(=O)CCl)[C@@H](C)C[C@H]2[C@@H]3CCC4=CC(=O)C=C[C@]4(C)[C@@]3(F)[C@@H](O)C[C@@]21C`, the Potency result in assay [1], in assay [10], in assay [11], in assay [5], in assay [6] and in assay [12] was “inactive” throughout. Further, the results for the Potency in assay [9] and in assay [4] were 14800 nM (active) and 16600 nM (active), respectively.

Regarding `Cc1cc(NS(=O)(=O)c2ccc(N)cc2)no1`, the Potency result in assay [1], in assay [13], in assay [14], in assay [3], in assay [15] and in assay [9] was “inactive” throughout. Besides, the Potency result in assay [4], in assay [16], in assay [10], in [11], in [6] and in assay [12] was “inactive” in each case. Also, the Potency in assay [7] was 9350 nM (active).

As to `NC(N)=NC(N)=NCCc1ccccc1`, the Potency in [1] was 16600 nM (active); in assay [2] it was 4690 nM (active); in assay [14], 20900 nM (active); in assay [17], 5260 nM (active); in [9] it was 10500 nM (active); in [10], 3320 nM (active). In addition, the Potency in assay [18] was 5260 nM (active); in assay [7] it was 2960 nM (active).

`CN(CCOc1ccc(CC2SC(=O)NC2=O)cc1)c1ccccn1` (stereo unspecified): the Potency entry in assay [1], in assay [2], in assay [14], in assay [3], in [17] and in [15] was “inactive” throughout. For the same compound, the Potency result in [4], in [16], in assay [11], in assay [5] and in [8] was “inactive” each time. Besides, the Potency was 14800 nM (active) in assay [18] and 16600 nM (active) in assay [7].

For the compound `O=C(O)c1cccnc1`, the Potency in [1] is 18700 nM (active); in [18] it was 1480 nM (active). Further, the Potency result in [2], in assay [14], in assay [4], in assay [16], in assay [11] and in [5] was “inactive” in each case. The Potency result in [6], in assay [7], in assay [12] and in assay [8] was “inactive” throughout.

Take `CCN1CCCC1CNC(=O)c1cc(S(N)(=O)=O)ccc1OC` (stereo unspecified): the Potency result in assay [1], in [13], in [4], in assay [19], in [18] and in assay [5] was “inactive” in each case. In addition, the Potency result in [6] and in [8] was “inactive” throughout. The Potency in assay [17] was 2090 nM (active).

As for `CO[C@@H]1[C@@H](OC(N)=O)[C@@H](O)[C@H](Oc2ccc3c(O)c(NC(=O)c4ccc(O)c(CC=C(C)C)c4)c(=O)oc3c2C)OC1(C)C`, the Potency in assay [1] is 2640 nM (active); in assay [2] it was 5260 nM (active); in [9] it was 2960 nM (active); in assay [12], 8330 nM (active). Also, the Potency result in assay [3], in assay [6] and in [8] was “inactive” each time.

Regarding `COC(c1ccccc1)(c1ccccc1)[C@H](Oc1nc(C)cc(C)n1)C(=O)O`, the Potency result in assay [1], in [13], in assay [3], in assay [15], in assay [4] and in [19] was “inactive” each time. In addition, the Potency result in assay [5] and in assay [12] was “inactive” in each case.

As for `CC(C)NCC(O)c1ccc(NS(C)(=O)=O)cc1` (stereo unspecified), the Potency entry in assay [1], in [2], in assay [3], in [15], in [9] and in assay [4] was “inactive” throughout. The Potency entry in assay [16], in assay [5], in [6] and in assay [8] was “inactive” each time. Besides, the Potency in assay [18] is 2090 nM (active); in assay [7], 7430 nM (active).

With `COCCCOc1cc(C[C@@H](C[C@H](N)[C@@H](O)C[C@H](C(=O)NCC(C)(C)C(N)=O)C(C)C)C(C)C)ccc1OC`, the Potency result in assay [1], in assay [2], in [4], in assay [5], in [12] and in assay [8] was “inactive” each time. The Potency in assay [7] was 74.3 nM (active).

For `CC1=C(C(=O)O)N2C(=O)[C@@H](NC(=O)C(N)c3ccccc3)[C@H]2SC1` (stereo partly specified), the Potency result in [1], in assay [3], in assay [17], in assay [4], in assay [16] and in assay [5] was “inactive” in each case. Also, the Potency entry in [6], in [12] and in assay [8] was “inactive” in each case. Besides, in assay [2], the Potency is 1.7 nM (active).

Turning to `NCCCC(O)(P(=O)(O)O)P(=O)(O)O`, the Potency entry in [1], in assay [15], in [4], in assay [16], in [18] and in assay [11] was “inactive” each time. Besides, the Potency result in assay [5], in assay [12] and in assay [8] was “inactive” in each case. For the same compound, in assay [7], the Potency was 11800 nM (active).

For `CCOCC(O)COc1ccc(NC(=O)CC[S+](C)C)cc1` (stereo unspecified), the Potency result in assay [1], in [2], in [20], in assay [15], in assay [9] and in assay [16] was “inactive” each time. Also, the Potency entry in assay [11], in assay [5], in [12] and in [8] was “inactive” throughout.

Consider `CCCc1cc(C(N)=S)ccn1`, for which the Potency entry in [1], in assay [13], in assay [14], in assay [20], in assay [3] and in assay [15] was “inactive” throughout. The Potency result in assay [9], in assay [4], in [16], in [11], in [5] and in assay [8] was “inactive” throughout.

For `Nc1nc(N)nc(-c2cc(Cl)ccc2Cl)n1`, the Potency result in [1], in assay [20], in assay [3], in assay [15], in assay [9] and in assay [4] was “inactive” throughout. Besides, the Potency result in assay [11], in assay [5], in assay [6], in assay [12] and in assay [8] was “inactive” each time. In addition, the Potency in assay [18] is 52.6 nM (active).

For `CCc1c2c(nc3ccc(OC(=O)N4CCC(N5CCCCC5)CC4)cc13)-c1cc3c(c(=O)n1C2)COC(=O)[C@]3(O)CC`, the Potency is 1480 nM (active) in assay [1]; 469 nM (active) in assay [14]; 1320 nM (active) in assay [3]; 2640 nM (active) in assay [17]; 264 nM (active) in assay [9]; 526 nM (active) in [4]. The Potency in assay [18] is 935 nM (active); in [11] it was 148 nM (active); in [5], 16600 nM (active); in assay [7], 1320 nM (active); in assay [12], 1050 nM (active); in assay [8] it was 590 nM (active).

As for `COc1cc(NS(=O)(=O)c2ccc(N)cc2)nc(OC)n1`, the Potency result in assay [2], in assay [14], in assay [20], in assay [3], in assay [17] and in [15] was “inactive” in each case. For the same compound, the Potency entry in assay [9], in assay [4], in assay [10], in assay [19], in assay [11] and in assay [5] was “inactive” throughout. For the same compound, the Potency entry in assay [6], in assay [12] and in assay [8] was “inactive” throughout.
